# Compound activity (PubChem)
# Sampled rows, rich in hits. Any-hit rate of the full collection: about 4.7%.
# SKKanGAS inh: SKKanGAS growth inhibition; S. pyogenes SKKanGAS, kanamycin growth, BacTiter-Glo, 6 h; inhibition, % at 7.5 µM; 1.3% of 300,000 active; AID 1662;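 active = mean replicate score, as percent of positive control median, at least 50; inconclusive = mean below 50 but one replicate at or above 50; inactive = mean and every replicate below 50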;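 also: strain carries kanamycin resistance gene driven by streptokinase promoter and grows in 40 µg/ml kanamycin; loss of luminescence reflects streptokinase promoter inhibition or plain growth inhibition; 0% = median of DMSO wells and 100% = positive control at its reference dose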
# PfHsp90 set2: inhibits growth of yeast expressing Plasmodium falciparum Hsp90. inhibition, % at 9.4 µM. S. cerevisiae expressing PfHsp90, BacTiter-Glo ATP, 48 h; yeast lacking PDR1 and PDR3 efflux regulators. 0.32% of 310,000 active. AID 504621;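 active = every replicate shows inhibition above about 80%, whatever the replicate mean, limit read from the data; inconclusive = mean inhibition reaches the set limit but some replicate falls short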;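 also: 0% = DMSO neutral controls and 100% = 20 µM radicicol positive controls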
# tim23-1 inh: tim23-1 yeast growth inhibition. S. cerevisiae tim23-1 growth, BacTiter-Glo luminescence, 24 h. inhibition, % at 20 µM. 1.3% of 330,000 active. AID 463212;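 active = growth inhibition of the mutant yeast at or above 50%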;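 also: temperature-sensitive mutant grown at 25 °C; plate controls were DMSO-treated mutant yeast for no effect and medium wells lacking yeast for full effect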
# EBI2 antag: blocks human EBI2 receptor beta-arrestin signaling; 0.81% of 360,000 active; P32249; inhibition, % at 5 µM; EBI2 beta-arrestin recruitment, luminescence, 7a,25-OHC stimulated; in the data active = inhibition above about 38%;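 also: enzyme fragment complementation signal reports receptor beta-arrestin coupling in cells; 0% = agonist plus DMSO wells and 100% = wells without agonist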
# Target sequence (P32249 whole entry, looked up, the tested form may be a part): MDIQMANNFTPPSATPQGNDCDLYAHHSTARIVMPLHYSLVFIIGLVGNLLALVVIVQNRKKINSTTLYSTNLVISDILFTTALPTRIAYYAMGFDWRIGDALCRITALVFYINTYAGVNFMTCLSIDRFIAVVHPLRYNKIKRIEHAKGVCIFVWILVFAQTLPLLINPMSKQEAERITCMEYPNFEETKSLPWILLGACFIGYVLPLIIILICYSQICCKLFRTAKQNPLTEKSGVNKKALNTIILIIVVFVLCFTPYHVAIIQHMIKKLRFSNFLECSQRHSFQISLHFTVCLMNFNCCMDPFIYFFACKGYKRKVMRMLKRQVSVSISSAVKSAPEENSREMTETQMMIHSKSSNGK
# TIM10 inh: TIM10 yeast growth inhibition. S. cerevisiae TIM10 strain growth, BacTiter-Glo luminescence, 24 h. inhibition, % at 10 µM. 1.4% of 330,000 active;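 active = inhibition of 40% or more at the single tested concentration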;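 also: wild-type TIM10 isogenic control strain grown at permissive 25 °C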
# tim10-1 inh: tim10-1 yeast growth inhibition. S. cerevisiae tim10-1 ts strain growth, BacTiter-Glo, 24 h. inhibition, % at 20 µM. 2.2% of 330,000 active. AID 463190;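 active = inhibition of at least 40%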;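 also: mutant grown at 25 °C; 0% = DMSO wells with yeast and 100% = wells holding no yeast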
# TIM10 conf: TIM10 yeast growth inhibition, confirmed; shares compounds with TIM10 inh; S. cerevisiae tim10 strain growth, BacTiter-Glo luminescence, 24 h; inhibition, % at 10 µM; 63% of 4,600 active; AID 463215;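 active = inhibition of yeast growth at or above a set limit in either of two replicates at 10 µM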;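 also: this counterscreen used the strain with wild-type TIM10; 0% = yeast with DMSO and 100% = medium wells lacking yeast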
# * = called active by the depositor; ? = inconclusive; · = not tested or not shown.
SMILES,SKKanGAS inh,PfHsp90 set2,tim23-1 inh,EBI2 antag,TIM10 inh,tim10-1 inh,TIM10 conf
CN1c2ccccc2Oc2nnc(Cl)cc21,11.2,7.1,43.3,-15.6,47.9*,30.4,49.6*
Cc1cccc(NC(=O)c2ccc3ccccc3n2)c1C,3.9,-6.5,39.3,12.3,44.9*,38.4,31.9*
CCCNC(=O)c1cc2c(c(-c3cccc(-c4ccccc4F)c3)n1)[C@H](CCO)N(C(=O)CC1CC1)C2,·,·,·,27.9,·,·,·
CCCn1c2c(c(O)c(C(=O)Nc3ncccc3C)c1=O)CCCC2,-1.0,-0.4,48.7,1.8,45.2*,25.4,8.4
CC1CN(C(=O)C2(C)CC2(Br)Br)CC(C)O1 (configuration not stated),-1.0,-9.0,-6.2,-14.9,3.5,6.3,·
CSc1ccccc1NC(=S)N/N=C/c1cccn1Cc1cccc(C)c1,35.7,-26.9,15.8,-0.5,37.2,38.1,·
N#Cc1nc(-c2ccco2)oc1NCCc1ccccc1,20.2,15.1,-16.3,3.4,64.8*,16.7,57.2*
O=C1c2ccccc2C(=O)N1SC1CCCCC1,-0.8,105.8*,10.0,-8.7,65.2*,32.9,83.3*
Fc1cccc(Cn2cc(C(=S)N3CCCCC3)c3ccccc32)c1,10.9,-27.5,36.3,-7.2,47.7*,37.5,29.6
O=C(CSc1nnc(-c2ccc(O)cc2)o1)NNC(=O)c1ccncc1,-1.8,7.6,4.9,-2.7,-10.7,6.3,·
O=C(C#Cc1ccccc1)c1cccc([N+](=O)[O-])c1,-3.3,152.2*,16.9,32.3,72.0*,-62.7,70.3*
CC(=O)Nc1cccc(NC(=O)COc2ccccc2C)c1,-2.3,12.7,-0.9,2.7,0.2,20.3,·
O=C(CCNC(=O)Cn1ccc2ccccc2c1=O)NCCc1ccc(Cl)cc1,-12.4,-25.2,-9.4,-0.5,-11.3,-14.6,·
COc1ccc(O)c(/C=N/Nc2nc3ccccc3[nH]2)c1,23.2,27.9,-5.8,-3.8,5.7,3.4,·
N#Cc1ccc(S(=O)(=O)N2CCC(C(=O)Nc3cccc(C(=O)NC4CC4)c3)CC2)cc1,·,15.6,2.1,4.9,1.7,-16.2,·
O=C(N/N=C/C1C(c2ccccc2)C1(Cl)Cl)c1cccc(Cl)c1 (configuration not stated),8.4,-18.1,44.4,9.6,40.2*,36.7,12.4
CCOC(=O)N1CCC(NC(=O)c2ccc3c(c2)sc2nc(-c4ccc(OC)cc4)cn23)CC1,-0.7,·,-24.6,·,-15.4,-28.0,·
CCCn1c(/C=N/Nc2nc3ccccc3[nH]2)nc2ccccc21,·,-10.0,·,13.4,·,·,·
O=c1oc2c3c4c(cc2c2c1CCC2)OCCN4CCC3,·,-17.7,38.5,5.6,41.3*,34.2,2.2
COc1ccc(Oc2nc(-c3ccccn3)nc3ccccc23)cc1,79.7*,·,45.4,7.0,41.3*,13.4,34.3*
FC(F)Oc1ccc(NC(=S)NC23CC4CC(CC(C4)C2)C3)cc1,24.5,-2.3,44.1,16.4,52.3*,17.4,34.8*
CCC(Sc1nc2ccncc2[nH]1)C(=O)Nc1cc(Cl)ccc1C (configuration not stated),0.0,-7.9,5.6,-3.5,-2.0,-6.5,·
Cc1cc(C)cc(C(=O)N(CCc2ccccc2)C2CC3CCC(C2)N3C)c1 (configuration not stated),0.8,5.0,-17.4,7.8,-9.2,-7.7,·
Nc1c(-c2ccccc2)c(CSc2nc3ccccc3[nH]2)nn1-c1ccc(Cl)cc1,29.9,4.6,·,28.9,·,·,·
Cc1ccccc1S(=O)(=O)Oc1ccc2ccc(O)cc2c1,10.5,-5.1,41.8,8.4,0.0,16.1,·
Cc1cc(C)c2c(CN3CCCCC3)cc(=O)oc2c1,0.1,-25.0,5.5,5.9,4.3,11.4,·
O=C(N/N=C/c1ccccc1OCc1ccccc1)c1cccnc1,3.2,1.6,42.1,-15.1,40.3*,29.0,21.5
Cc1nnc(-c2cccc(Br)c2)c2cn(-c3ccccc3)nc12,8.9,-43.4,27.5,12.6,45.7*,31.6,46.3*
CCCN=C(C)c1c(-c2ccccc2)[nH]n(-c2nc3ccccc3s2)c1=O,17.1,·,26.3,-7.8,45.4*,27.3,39.5*
